Reference: paper PMC11006913
Residue numbers refer to the chain shown, from its start.

How the values were obtained:
Assay in all cases: PBM; 200 nM protein, PBS
Conditions in all cases: dsDNA, one strand shown
VENTX [1] = biological target: T1, VENTX (Homo sapiens, UniProt O95231 78-163, R121Q)
T1 sequence: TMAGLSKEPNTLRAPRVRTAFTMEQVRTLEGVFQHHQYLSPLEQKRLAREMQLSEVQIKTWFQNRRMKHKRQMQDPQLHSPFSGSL

PAX4 [2] = biological target: T2, PAX4 (Homo sapiens, UniProt O43316 9-242, R200K)
T2 sequence: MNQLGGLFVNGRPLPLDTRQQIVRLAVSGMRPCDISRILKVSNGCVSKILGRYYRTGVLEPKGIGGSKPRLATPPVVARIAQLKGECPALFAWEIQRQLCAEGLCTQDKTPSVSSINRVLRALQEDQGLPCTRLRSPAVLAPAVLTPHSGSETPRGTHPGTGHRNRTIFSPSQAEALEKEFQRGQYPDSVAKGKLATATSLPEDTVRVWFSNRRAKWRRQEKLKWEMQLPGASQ

VENTX [3] = biological target: T3, VENTX (Homo sapiens, UniProt O95231 78-163, Y115F)
T3 sequence: T1 sequence with Y38F, Q44R

PAX4 [4] = biological target: T4, PAX4 (Homo sapiens, UniProt O43316 9-242)
T4 sequence: T2 sequence with K192R

HOXA2 [5] = biological target: HOXA2 (Homo sapiens, UniProt O43364 129-215, R185T)
HOXA2 (Homo sapiens, UniProt O43364 129-215, R185T), sequence (O43364 129-215 R185T): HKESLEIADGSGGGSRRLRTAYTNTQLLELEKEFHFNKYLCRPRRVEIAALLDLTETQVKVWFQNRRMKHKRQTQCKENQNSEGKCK

ALX3 [6] = biological target: ALX3 (Homo sapiens, UniProt O95076 139-225, N203Q)
ALX3 (Homo sapiens, UniProt O95076 139-225, N203Q), sequence (O95076 139-225 N203Q): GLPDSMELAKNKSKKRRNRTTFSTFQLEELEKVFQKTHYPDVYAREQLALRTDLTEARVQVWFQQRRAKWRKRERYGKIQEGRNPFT

PAX4 [7] = biological target: T5, PAX4 (Homo sapiens, UniProt O43316 9-242, R200Q)
T5 sequence: T2 sequence with K192Q

HOXA2 [8] = biological target: HOXA2 (Homo sapiens, UniProt O43364 129-215, R185K)
HOXA2 (Homo sapiens, UniProt O43364 129-215, R185K), sequence (O43364 129-215 R185K): as the sequence (O43364 129-215 R185T) above, with T57K counted along it

PAX4 [9] = biological target: T6, PAX4 (Homo sapiens, UniProt O43316 9-242, F177V)
T6 sequence: T2 sequence with F169V, K192R

MSX2 = MSX2 (Homo sapiens, UniProt P35548 130-214)
MSX2, sequence (P35548 130-214): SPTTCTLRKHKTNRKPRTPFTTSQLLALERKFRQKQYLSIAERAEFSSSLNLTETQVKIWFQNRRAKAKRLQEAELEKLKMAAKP

ALX3 [10] = biological target: ALX3 (Homo sapiens, UniProt O95076 139-225)
ALX3 (Homo sapiens, UniProt O95076 139-225), sequence (O95076 139-225): as the sequence (O95076 139-225 N203Q) above, with Q65N counted along it

PAX4 [11] = biological target: T7, PAX4 (Homo sapiens, UniProt O43316 9-242, F177Y)
T7 sequence: T2 sequence with F169Y, K192R

ALX3 [12] = biological target: ALX3 (Homo sapiens, UniProt O95076 139-225, L168V)
ALX3 (Homo sapiens, UniProt O95076 139-225, L168V), sequence (O95076 139-225 L168V): as the sequence (O95076 139-225 N203Q) above, with L30V, Q65N counted along it

VAX1 = VAX1 (Homo sapiens, UniProt Q5SQQ9 86-172, T142I)
VAX1, sequence (Q5SQQ9 86-172 T142I): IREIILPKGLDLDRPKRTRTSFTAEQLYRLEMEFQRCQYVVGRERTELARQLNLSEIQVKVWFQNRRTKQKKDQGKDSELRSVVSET

PAX4 [13] = biological target: T8, PAX4 (Homo sapiens, UniProt O43316 9-242, R227W)
T8 sequence: T2 sequence with K192R, R219W

HOXA2 [14] = biological target: HOXA2 (Homo sapiens, UniProt O43364 129-215, Y150S)
HOXA2 (Homo sapiens, UniProt O43364 129-215, Y150S), sequence (O43364 129-215 Y150S): as the sequence (O43364 129-215 R185T) above, with Y22S, T57R counted along it

HOXA4 = HOXA4 (Homo sapiens, UniProt Q00056 201-287, W262F)
HOXA4, sequence (Q00056 201-287 W262F): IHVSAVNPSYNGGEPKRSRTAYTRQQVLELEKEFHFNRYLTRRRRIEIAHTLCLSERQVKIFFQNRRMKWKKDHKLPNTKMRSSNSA

ALX3 [15] = biological target: ALX3 (Homo sapiens, UniProt O95076 139-225, N203S)
ALX3 (Homo sapiens, UniProt O95076 139-225, N203S), sequence (O95076 139-225 N203S): as the sequence (O95076 139-225 N203Q) above, with Q65S counted along it

HOXA2 [16] = biological target: HOXA2 (Homo sapiens, UniProt O43364 129-215)
HOXA2 (Homo sapiens, UniProt O43364 129-215), sequence (O43364 129-215): as the sequence (O43364 129-215 R185T) above, with T57R counted along it

HOXA7 = HOXA7 (Homo sapiens, UniProt P31268 116-202)
HOXA7, sequence (P31268 116-202): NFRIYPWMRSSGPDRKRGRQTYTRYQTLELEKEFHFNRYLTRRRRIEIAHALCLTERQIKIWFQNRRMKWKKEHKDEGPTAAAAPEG

AATTAGTG
binding signal (VENTX [1]): 11.9 upbm affinity estimate (log intensity, higher = more binding, comparable within an allelic series)
binding signal (PAX4 [2]): 11.8 upbm affinity estimate (log intensity, higher = more binding, comparable within an allelic series)
binding signal (VENTX [3]): 11.7 upbm affinity estimate (log intensity, higher = more binding, comparable within an allelic series)
binding signal (PAX4 [4]): 12.4 upbm affinity estimate (log intensity, higher = more binding, comparable within an allelic series)
binding signal (HOXA2 [5]): 12.8 upbm affinity estimate (log intensity, higher = more binding, comparable within an allelic series)
binding signal (ALX3 [6]): 8.36 upbm affinity estimate (log intensity, higher = more binding, comparable within an allelic series)
binding signal (PAX4 [7]): 12.3 upbm affinity estimate (log intensity, higher = more binding, comparable within an allelic series)
binding signal (HOXA2 [8]): 13.1 upbm affinity estimate (log intensity, higher = more binding, comparable within an allelic series)
binding signal (PAX4 [9]): 10.6 upbm affinity estimate (log intensity, higher = more binding, comparable within an allelic series)
binding signal (MSX2): 13.5 upbm affinity estimate (log intensity, higher = more binding, comparable within an allelic series)
binding signal (ALX3 [10]): 12.4 upbm affinity estimate (log intensity, higher = more binding, comparable within an allelic series)
binding signal (PAX4 [11]): 11.1 upbm affinity estimate (log intensity, higher = more binding, comparable within an allelic series)
binding signal (ALX3 [12]): 10.1 upbm affinity estimate (log intensity, higher = more binding, comparable within an allelic series)
binding signal (VAX1): 12.6 upbm affinity estimate (log intensity, higher = more binding, comparable within an allelic series)
binding signal (PAX4 [13]): 11.1 upbm affinity estimate (log intensity, higher = more binding, comparable within an allelic series)
binding signal (HOXA2 [14]): 10.8 upbm affinity estimate (log intensity, higher = more binding, comparable within an allelic series)
binding signal (HOXA4): 11.6 upbm affinity estimate (log intensity, higher = more binding, comparable within an allelic series)
binding signal (ALX3 [15]): 8.46 upbm affinity estimate (log intensity, higher = more binding, comparable within an allelic series)
binding signal (HOXA2 [16]): 12.2 upbm affinity estimate (log intensity, higher = more binding, comparable within an allelic series)

ATTAATGC
binding signal (HOXA7): 11 upbm affinity estimate (log intensity, higher = more binding, comparable within an allelic series)
binding signal (PAX4 [2]): 11.7 upbm affinity estimate (log intensity, higher = more binding, comparable within an allelic series)
binding signal (PAX4 [4]): 12.1 upbm affinity estimate (log intensity, higher = more binding, comparable within an allelic series)
binding signal (PAX4 [7]): 11.7 upbm affinity estimate (log intensity, higher = more binding, comparable within an allelic series)
binding signal (PAX4 [9]): 10.4 upbm affinity estimate (log intensity, higher = more binding, comparable within an allelic series)
binding signal (PAX4 [11]): 11 upbm affinity estimate (log intensity, higher = more binding, comparable within an allelic series)
binding signal (PAX4 [13]): 10.9 upbm affinity estimate (log intensity, higher = more binding, comparable within an allelic series)

CCGAGCGG
binding signal (HOXA4): 9.89 upbm affinity estimate (log intensity, higher = more binding, comparable within an allelic series)

CCAATTAC
binding signal (ALX3 [6]): 8.39 upbm affinity estimate (log intensity, higher = more binding, comparable within an allelic series)
binding signal (MSX2): 13.9 upbm affinity estimate (log intensity, higher = more binding, comparable within an allelic series)
binding signal (ALX3 [10]): 12.5 upbm affinity estimate (log intensity, higher = more binding, comparable within an allelic series)
binding signal (ALX3 [12]): 9.97 upbm affinity estimate (log intensity, higher = more binding, comparable within an allelic series)
binding signal (ALX3 [15]): 8.51 upbm affinity estimate (log intensity, higher = more binding, comparable within an allelic series)

AATTAAGC
binding signal (PAX4 [2]): 11.7 upbm affinity estimate (log intensity, higher = more binding, comparable within an allelic series)
binding signal (VENTX [3]): 11.5 upbm affinity estimate (log intensity, higher = more binding, comparable within an allelic series)
binding signal (PAX4 [4]): 12.2 upbm affinity estimate (log intensity, higher = more binding, comparable within an allelic series)
binding signal (HOXA2 [5]): 12.5 upbm affinity estimate (log intensity, higher = more binding, comparable within an allelic series)
binding signal (ALX3 [6]): 8.44 upbm affinity estimate (log intensity, higher = more binding, comparable within an allelic series)
binding signal (PAX4 [7]): 12 upbm affinity estimate (log intensity, higher = more binding, comparable within an allelic series)
binding signal (PAX4 [9]): 10.5 upbm affinity estimate (log intensity, higher = more binding, comparable within an allelic series)
binding signal (ALX3 [10]): 12.4 upbm affinity estimate (log intensity, higher = more binding, comparable within an allelic series)
binding signal (PAX4 [11]): 11 upbm affinity estimate (log intensity, higher = more binding, comparable within an allelic series)
binding signal (ALX3 [12]): 9.92 upbm affinity estimate (log intensity, higher = more binding, comparable within an allelic series)
binding signal (VAX1): 12.3 upbm affinity estimate (log intensity, higher = more binding, comparable within an allelic series)
binding signal (PAX4 [13]): 10.9 upbm affinity estimate (log intensity, higher = more binding, comparable within an allelic series)
binding signal (HOXA4): 11.5 upbm affinity estimate (log intensity, higher = more binding, comparable within an allelic series)
binding signal (ALX3 [15]): 8.49 upbm affinity estimate (log intensity, higher = more binding, comparable within an allelic series)

CCCAGGCG
binding signal (HOXA2 [5]): 7.06 upbm affinity estimate (log intensity, higher = more binding, comparable within an allelic series)
binding signal (HOXA2 [8]): 10.1 upbm affinity estimate (log intensity, higher = more binding, comparable within an allelic series)
binding signal (HOXA2 [14]): 10.5 upbm affinity estimate (log intensity, higher = more binding, comparable within an allelic series)
binding signal (HOXA2 [16]): 7.13 upbm affinity estimate (log intensity, higher = more binding, comparable within an allelic series)
